A structure can be active in one record and inactive in another. Activity calls are given as the source filed them. How the source made its calls: active means hit-call score of the fitted dose curve at least 0.9, where 1 is the maximum; inactive means score below 0.9.

This note sets out measurements from PubChem BioAssay (EPA / NIEHS).

The nature of assay [1]: ATG_M_06_CIS: Attagene CIS-FACTORIAL HepG2 Assay for M06 Transcription Factor (Internal Marker) (AID 2282950). The following applies: HepG2 Attagene CIS-FACTORIAL M06 internal marker reporter; actives raise or lower the signal. Put shortly: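 Serves as a background control readout. Transfected HepG2 exposed to compounds for 24 h, then reporter transcripts quantified by fluorescent RT-PCR and capillary electrophoresis. Both directions fitted against DMSO baseline.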

The target in assay [2] is Hypoxia-inducible factor 1-alpha (Homo sapiens) (UniProt Q16665). Kind of assay: ATG_HIF1a_CIS: Attagene CIS-FACTORIAL HepG2 Assay for human Hypoxia Inducible Factor 1 (HIF1A) (AID 2282951). The following applies: HepG2 Attagene cis-factorial HIF1a reporter transcription; actives raise or lower the signal. Put shortly:
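Fluorescence intensity of capillary-separated, 6-FAM-labelled reporter amplicons gives mRNA induction in HepG2 cells carrying transfected cis-promoter reporter units; cells exposed 24 h, responses fitted up or down from DMSO.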

Assay [3] deals with Hepatocyte nuclear factor 6 (Homo sapiens) (UniProt Q9UBC0). Kind of assay: ATG_HNF6_CIS: Attagene CIS-FACTORIAL HepG2 Assay for human Hepatocyte Nuclear Factor 6 (HNF6) (AID 2282952). The following applies: HepG2 Attagene cis-factorial HNF6 reporter transcription; actives raise or lower the signal. Put shortly:
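HepG2 cells transiently transfected with cis-element-driven multiplexed reporter units measuring endogenous transcription factor activity. After 24 h exposure, reporter mRNA quantified by RT-PCR, FAM-labelled fragments and capillary electrophoresis; bidirectional fitting versus DMSO.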

The target in assay [4] is Heat shock factor protein 1 (Homo sapiens) (UniProt Q00613). Description: ATG_HSE_CIS: Attagene CIS-FACTORIAL HepG2 Assay for human Heat Shock Transcription Factor 1 (HSE) (AID 2282953). The following applies: HepG2 HSE cis-reporter, Attagene RNA transcription; actives raise or lower the signal. Put shortly:
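Endogenous transcription factor activity in transiently transfected HepG2, read as reporter mRNA by RT-PCR with fluorescent capillary electrophoresis after 24 h. Gain or loss of signal fitted versus DMSO baseline.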

The nature of assay [5]: ATG_PBREM_CIS: Attagene CIS-FACTORIAL HepG2 Assay for human Phenobarbital-responsive Enhancer Module (PBREM) (AID 2282955). The conditions noted are these: HepG2 PBREM cis-reporter, Attagene multiplexed transcription; actives raise or lower the signal. Put shortly: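 Cells were transfected with cis-element reporter units and treated for 24 h, after which RNA was extracted and reporter transcripts measured by RT-PCR and capillary electrophoresis.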

The target in assay [6] is Paired box protein Pax-6 (Homo sapiens) (UniProt P26367). Kind of assay: ATG_Pax6_CIS: Attagene CIS-FACTORIAL HepG2 Assay for human Paired Box 6 (PAX6) (AID 2282956). The following applies: HepG2 CIS-FACTORIAL PAX6 reporter transcription, RNA readout; actives raise or lower the signal. The procedure, abridged:
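Transient MRTU transfection of HepG2 → compound exposure 24 h → TriZol RNA, oligo(dT) RT → PCR, 6-FAM primer extension, HpaI cut → capillary electrophoresis; activity fitted both directions against DMSO.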

A short description of assay [7]: ATG_PXRE_CIS: Attagene CIS-FACTORIAL HepG2 Assay for human Pregnane X Receptor Element (PXRE) (AID 2282957). The following applies: HepG2 Attagene CIS-FACTORIAL PXRE reporter, mRNA; actives raise or lower the signal. Put shortly: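 HepG2 cells transiently transfected with cis-element-driven multiplexed reporter units; after 24 h chemical exposure, reporter mRNA measured by RT-PCR, 6-FAM labelling, HpaI digestion and capillary electrophoresis. Bidirectional fitting relative to DMSO.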

A short description of assay [8]: ATG_RORE_CIS: Attagene CIS-FACTORIAL HepG2 Assay for human RAR-related Orphan Receptor Element (RORE) (AID 2282959). The following applies: HepG2 Attagene cis-factorial RORE reporter, mRNA; actives raise or lower the signal. Put shortly: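 Endogenous factor activity at a cis response element is read as reporter transcript levels in HepG2 cells, 24 h post-dose. Transcripts are quantified by RT-PCR with capillary electrophoresis, and data fitted in both directions against DMSO.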

Assay [9] in a line: ATG_MRE_CIS: Attagene CIS-FACTORIAL HepG2 Assay for human Metal Responsive Element (MRE) (AID 2282954). The following applies: HepG2 MRE cis-reporter transcription, Attagene multiplex; actives raise or lower the signal. Put shortly: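 HepG2 cells transiently transfected with cis-element-driven reporter units; mRNA measured 24 h after dosing. Reporter transcripts quantified by RT-PCR, FAM labelling, HpaI digestion and capillary electrophoresis; bidirectional fit versus DMSO.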

A short description of assay [10]: ATG_PPRE_CIS: Attagene CIS-FACTORIAL HepG2 Assay for human Peroxisome Proliferator-activated Response Element (PPRE) (AID 2282958). The following applies: HepG2 PPRE cis-element reporter, Attagene transcription factor profiling; actives raise or lower the signal. The procedure, abridged:
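In this cell-based multiplex, a PPRE cis element drives a reporter sequence in transiently transfected HepG2 cells. Following 24 h treatment, labeled cDNA amplicons are sized and quantified by capillary electrophoresis, with DMSO defining baseline.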

Sequence of Paired box protein Pax-6 (Homo sapiens) (P26367 whole entry, looked up): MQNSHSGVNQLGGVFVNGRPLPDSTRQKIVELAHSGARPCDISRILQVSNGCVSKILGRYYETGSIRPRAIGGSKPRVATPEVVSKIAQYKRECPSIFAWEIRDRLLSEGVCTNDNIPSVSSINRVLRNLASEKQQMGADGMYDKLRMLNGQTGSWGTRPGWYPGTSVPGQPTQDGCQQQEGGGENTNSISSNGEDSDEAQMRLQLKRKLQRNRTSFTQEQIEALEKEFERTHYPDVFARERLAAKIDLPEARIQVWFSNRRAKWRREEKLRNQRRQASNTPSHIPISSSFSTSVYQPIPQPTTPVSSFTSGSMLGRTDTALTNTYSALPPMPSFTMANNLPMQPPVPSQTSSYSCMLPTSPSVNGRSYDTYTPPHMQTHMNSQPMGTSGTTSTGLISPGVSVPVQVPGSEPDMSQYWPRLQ
Sequence of Hepatocyte nuclear factor 6 (Homo sapiens) (Q9UBC0 whole entry, looked up, the tested form may be a part): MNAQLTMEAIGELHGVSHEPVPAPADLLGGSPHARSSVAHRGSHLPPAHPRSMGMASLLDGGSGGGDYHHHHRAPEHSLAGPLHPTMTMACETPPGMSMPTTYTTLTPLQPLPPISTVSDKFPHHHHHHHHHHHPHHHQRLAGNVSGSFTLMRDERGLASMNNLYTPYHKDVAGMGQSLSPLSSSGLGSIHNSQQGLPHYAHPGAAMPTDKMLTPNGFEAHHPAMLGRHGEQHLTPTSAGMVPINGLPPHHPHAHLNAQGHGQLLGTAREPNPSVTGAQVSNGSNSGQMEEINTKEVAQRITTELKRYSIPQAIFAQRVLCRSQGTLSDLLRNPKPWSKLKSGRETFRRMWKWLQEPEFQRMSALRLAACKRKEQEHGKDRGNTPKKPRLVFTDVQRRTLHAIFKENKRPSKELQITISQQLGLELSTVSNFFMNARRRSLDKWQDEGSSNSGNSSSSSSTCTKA
Sequence of Hypoxia-inducible factor 1-alpha (Homo sapiens) (Q16665 whole entry, looked up): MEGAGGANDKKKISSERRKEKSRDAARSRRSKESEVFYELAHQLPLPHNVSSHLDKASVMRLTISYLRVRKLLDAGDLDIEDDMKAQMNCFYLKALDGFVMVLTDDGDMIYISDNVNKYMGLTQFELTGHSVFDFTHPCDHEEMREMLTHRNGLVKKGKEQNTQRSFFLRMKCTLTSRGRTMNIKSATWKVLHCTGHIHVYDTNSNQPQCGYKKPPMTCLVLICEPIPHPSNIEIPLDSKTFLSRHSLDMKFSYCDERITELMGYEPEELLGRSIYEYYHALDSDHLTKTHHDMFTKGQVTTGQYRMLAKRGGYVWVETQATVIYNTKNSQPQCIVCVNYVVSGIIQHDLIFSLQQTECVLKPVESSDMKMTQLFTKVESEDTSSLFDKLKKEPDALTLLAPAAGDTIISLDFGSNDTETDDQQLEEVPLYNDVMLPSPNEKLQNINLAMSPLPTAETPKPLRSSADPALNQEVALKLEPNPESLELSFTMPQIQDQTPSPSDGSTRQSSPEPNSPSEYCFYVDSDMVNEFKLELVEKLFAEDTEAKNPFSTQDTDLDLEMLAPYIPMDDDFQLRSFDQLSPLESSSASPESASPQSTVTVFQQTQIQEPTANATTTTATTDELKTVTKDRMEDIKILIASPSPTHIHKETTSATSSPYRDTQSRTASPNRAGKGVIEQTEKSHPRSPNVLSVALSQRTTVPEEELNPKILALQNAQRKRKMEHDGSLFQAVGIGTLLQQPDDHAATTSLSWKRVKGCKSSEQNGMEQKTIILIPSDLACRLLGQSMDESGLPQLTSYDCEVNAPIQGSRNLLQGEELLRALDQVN
Sequence of Heat shock factor protein 1 (Homo sapiens) (Q00613 whole entry, looked up): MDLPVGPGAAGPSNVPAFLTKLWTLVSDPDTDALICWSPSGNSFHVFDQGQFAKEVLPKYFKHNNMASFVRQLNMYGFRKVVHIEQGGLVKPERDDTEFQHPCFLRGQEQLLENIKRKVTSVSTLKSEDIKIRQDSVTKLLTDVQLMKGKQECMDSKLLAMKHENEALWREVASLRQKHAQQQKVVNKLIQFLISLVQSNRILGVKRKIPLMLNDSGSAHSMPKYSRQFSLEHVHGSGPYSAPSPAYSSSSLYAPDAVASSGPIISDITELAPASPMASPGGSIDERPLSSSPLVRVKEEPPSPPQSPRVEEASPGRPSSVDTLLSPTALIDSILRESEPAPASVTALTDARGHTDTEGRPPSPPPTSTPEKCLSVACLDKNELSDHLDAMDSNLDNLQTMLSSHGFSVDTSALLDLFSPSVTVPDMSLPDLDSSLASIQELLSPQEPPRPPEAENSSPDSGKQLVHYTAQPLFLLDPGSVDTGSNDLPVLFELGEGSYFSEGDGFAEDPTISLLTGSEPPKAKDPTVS

Take `Fc1ccc(C2(Cn3cncn3)OC2c2ccccc2Cl)cc1` (configuration not stated): the compound was classed as inactive in assay [1], in [2], in assay [3], in [4], in assay [5] and in assay [6]. Further, the result in [8] was inactive. For the same compound, the AC50 (usually the concentration at which the activity in the assay is half-maximal) in assay [7] was 3.04 µM (active).
Regarding `O=C(CCl)CCl`, the outcome in assay [1] and in assay [8] was inactive. In addition, the AC50 in assay [2] was 45.6 µM (active); in [3] it was 33.4 µM (active); in [4], 58.7 µM (active); in [9], 48.9 µM (active); in assay [6], 41.3 µM (active); in assay [7], 49.3 µM (active).
On to `CCSC(C)CC1CC(=O)C(C(CC)=NOC/C=C/Cl)=C(O)C1` (configuration not stated), for which the outcome in [1], in assay [2], in assay [3], in assay [4], in assay [9] and in assay [6] was inactive. Moreover, the result in assay [10] and in assay [8] was inactive.
For the compound `ClCCBr`, the call in assay [1], in assay [2], in [3], in assay [9], in assay [5] and in assay [6] was inactive. Besides, the compound was called inactive in assay [10] and in assay [8].
As for `O=C(OC1CCCCC1)c1ccccc1C(=O)OC1CCCCC1`, the call in assay [1], in [3], in assay [5] and in [6] was inactive. The AC50 in assay [2] is 11.2 µM (active); in assay [9], 23.5 µM (active); in assay [7], 0.58 µM (active); in assay [8], 8.39 µM (active).
`N#CN=C(N)N`: the outcome in assay [1], in [2], in assay [3], in assay [9], in assay [5] and in [6] was inactive. The call in [7], in assay [10] and in [8] was inactive.
On to `COP(=S)(OC)Oc1c(Cl)cc(C)cc1Cl`, for which the compound was called inactive in [1], in assay [2], in assay [3], in [5], in assay [6] and in assay [10]. Also, in assay [9], the AC50 is 27.1 µM (active).
As for `CC(=[OH+])/C=C(/C)[O-].CC(=[OH+])/C=C(/C)[O-].CC(=[OH+])/C=C(/C)[O-].[Fe]`, the call in [1], in assay [2], in [3], in assay [9], in assay [6] and in assay [10] was inactive. In assay [8], the result was inactive.
`CCC(C)c1cccc(C(C)CC)c1O` (configuration not stated): the outcome in assay [1], in assay [2], in [3], in assay [9], in [6] and in [10] was inactive. Also, the compound was classed as inactive in [8].
Turning to `C[C@H]1O[C@@H](O[C@H]2[C@@H](O)C[C@H](O[C@H]3[C@@H](O)C[C@H](O[C@H]4CC[C@@]5(C)[C@H](CC[C@@H]6[C@@H]5CC[C@]5(C)[C@@H](C7=CC(=O)OC7)CC[C@]65O)C4)O[C@@H]3C)O[C@@H]2C)C[C@H](O)[C@@H]1O`, the compound was classed as inactive in assay [1], in [2], in [9], in assay [5], in assay [6] and in assay [8]. For the same compound, the AC50 in [3] and in assay [7] was 0.0564 µM (active) in each case.
In the case of `COC(=O)Cc1ccccc1`, the result in assay [1], in assay [2], in [3], in assay [9], in assay [5] and in assay [6] was inactive. Also, the compound was classed as inactive in [10] and in assay [8].
Regarding `O=C1CCCN1`, the outcome in assay [1], in assay [2], in [4], in assay [9], in [5] and in assay [6] was inactive. Further, the result in assay [7], in assay [10] and in assay [8] was inactive.
As to `Oc1ccc(-c2ccccc2)cc1`, the compound was called inactive in assay [1], in [2], in assay [3] and in assay [10]. The results for the AC50 in assay [5], in assay [6] and in assay [8] were 176 µM (active), 100 µM (active) and 162 µM (active), respectively.
As to `Nc1ccc(-c2ccc(N)c(Cl)c2)cc1Cl`, the result in assay [1], in [2], in assay [3] and in assay [6] was inactive. For the same compound, the values for the AC50 in assay [9], in assay [7] and in assay [8] were 46.5 µM (active), 27.4 µM (active) and 24.3 µM (active), respectively.
Turning to `CNC(=O)O/N=C/C(C)(C)S(C)=O` (configuration not stated), the call in assay [1], in assay [2], in assay [3], in assay [5], in assay [6] and in assay [7] was inactive. The compound was called inactive in assay [10] and in [8].
For the compound `CC12CC1(C)C(=O)N(c1cc(Cl)cc(Cl)c1)C2=O` (configuration not stated), the call in assay [1], in [2], in assay [4], in [9], in assay [5] and in [6] was inactive. Also, the compound was called inactive in assay [8]. The AC50 in assay [5] was 11.1 µM (active); in assay [7] it was 4.87 µM (active) [middle of 4 runs].
For `CN(CCCC(=O)c1cccnc1)N=O`, the compound was called inactive in assay [1], in assay [2], in assay [3], in assay [5], in assay [6] and in [10]. The compound was called inactive in [8]. Further, in assay [7], the AC50 was 27.2 µM (active).
In the case of `OCC(O)CCl` (configuration not stated), the compound was classed as inactive in assay [1], in [2], in assay [3], in assay [9], in assay [5] and in assay [6]. Moreover, the call in assay [10] and in [8] was inactive.
On to `COc1ccc(OC)c(C=O)c1`, for which the compound was called inactive in [1], in assay [2], in assay [3], in assay [9], in [6] and in assay [8]. The AC50 in assay [7] was 16.9 µM (active).
For the compound `CC(C)(c1ccc(OCC2CO2)cc1)c1ccc(OCC2CO2)cc1` (configuration not stated), the outcome in assay [1], in [3], in assay [5] and in [10] was inactive. Also, the AC50 in [2] was 31.2 µM (active); in assay [9], 31.8 µM (active); in assay [6], 39.2 µM (active); in [8] it was 33.4 µM (active).
`O=[N+]([O-])c1ccc2c3c(cccc13)CC2`: the compound was classed as inactive in assay [1], in assay [3], in assay [6], in assay [10] and in assay [8]. Further, the values for the AC50 in assay [2] and in assay [7] were 26.7 µM (active) and 4.23 µM (active), respectively.
On to `C=CC(=O)OCCCCCC(C)C`, for which the outcome in [1], in [2], in [3], in assay [9], in assay [6] and in assay [8] was inactive.
For the compound `Oc1c(I)cc(I)cc1I`, the result in assay [1], in assay [3] and in assay [7] was inactive. Moreover, the concentration at half-maximal activity (AC50) is 41.9 µM (active) in [2], 100 µM (active) in [9], 77.1 µM (active) in assay [6] and 31.1 µM (active) in assay [8].
As for `CCCCCCCCc1ccc(O)cc1`, the outcome in [1], in [2], in assay [4], in assay [9], in assay [5] and in [6] was inactive. For the same compound, the outcome in assay [7], in assay [10] and in assay [8] was inactive.
Regarding `CC(C)(c1ccccc1)c1ccc(O)c(C(C)(C)c2ccccc2)c1`, the result in assay [1], in [3] and in [8] was inactive. For the same compound, the AC50 was 11.1 µM (active) in assay [2]; 13.3 µM (active) in [9]; 0.42 µM (active) in assay [5]; 12.7 µM (active) in assay [6]; 0.156 µM (active) in assay [7].
As for `O=C(O)Cc1ccccc1`, the compound was called inactive in [1], in [2], in assay [3], in assay [9], in [5] and in assay [6]. In addition, in assay [8], the compound was classed as inactive.
As for `CCC[CH2][Sn]([CH2]CCC)([CH2]CCC)[O]C(=O)c1ccccc1`, the compound was classed as inactive in [1], in [2], in [3] and in assay [6].
On to `BrCCBr`, for which the outcome in assay [1], in [2], in assay [3], in [5], in assay [6] and in assay [7] was inactive. Besides, the compound was classed as inactive in assay [10] and in assay [8].
Take `O=c1[nH]c(=O)[nH]c(=O)[nH]1`: the compound was called inactive in assay [1], in assay [2], in assay [4], in assay [9], in assay [5] and in [6]. The call in assay [7], in assay [10] and in [8] was inactive.
